A selection: hits, their analogues and other compounds. The true share with any hit is near 18%.
TDP1 cell noCPT: qHTS for Inhibitors of human tyrosyl-DNA phosphodiesterase 1 (TDP1): qHTS in cells in absence of CPT | DT40 Tdp1-/- hTDP1 cells, no CPT, ATP luminescence, 48 h | Potency, µM (highest dose often 46.2 µM), without a hit: at the highest dose activity change, negative = growth inhibition, usual class: inhibitors | actives 15% (n = 420,000) | AID 686978, 2013; note: potency is the fitted concentration of half-maximal effect; nearly all actives have a fitted effect of over 55% in size
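Seeded 400 DT40-hTDP1 cells/well (vehicle DMSO, no 20 nM CPT); pinned compounds; ≥48 hr at 37 °C; CellTiter-Glo luminescence as viability measure.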
CtBP-E1A blk: CtBP/E1A binding inhibition; AlphaScreen GST-E1A/His-CtBP binding, 1536-well; active compounds read low; activity change, % (test concentration not listed); actives 0.49% (n = 340,000); in the data active = activity change below about -65%; inconclusive = mostly about -30% to -63%
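Homogeneous bead-based format: GST-tagged E1A captured on glutathione donor beads, His-tagged CtBP on nickel acceptor beads; compounds precede bead addition by 2 h at 37 °C.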
TDP1 inh: TDP1 (human) enzyme inhibition | Q9NUW8 | recombinant TDP1, AlphaScreen DNA substrate cleavage | Potency, µM (series often up to 130 µM), for inactives: top-dose activity change, negative = inhibition, most hits filed as inhibitors | actives 0.28% (n = 350,000); note: potency is the fitted concentration of half-maximal effect; nearly all actives have a fitted effect of over 40% in size
Target sequence (Q9NUW8 whole entry, looked up): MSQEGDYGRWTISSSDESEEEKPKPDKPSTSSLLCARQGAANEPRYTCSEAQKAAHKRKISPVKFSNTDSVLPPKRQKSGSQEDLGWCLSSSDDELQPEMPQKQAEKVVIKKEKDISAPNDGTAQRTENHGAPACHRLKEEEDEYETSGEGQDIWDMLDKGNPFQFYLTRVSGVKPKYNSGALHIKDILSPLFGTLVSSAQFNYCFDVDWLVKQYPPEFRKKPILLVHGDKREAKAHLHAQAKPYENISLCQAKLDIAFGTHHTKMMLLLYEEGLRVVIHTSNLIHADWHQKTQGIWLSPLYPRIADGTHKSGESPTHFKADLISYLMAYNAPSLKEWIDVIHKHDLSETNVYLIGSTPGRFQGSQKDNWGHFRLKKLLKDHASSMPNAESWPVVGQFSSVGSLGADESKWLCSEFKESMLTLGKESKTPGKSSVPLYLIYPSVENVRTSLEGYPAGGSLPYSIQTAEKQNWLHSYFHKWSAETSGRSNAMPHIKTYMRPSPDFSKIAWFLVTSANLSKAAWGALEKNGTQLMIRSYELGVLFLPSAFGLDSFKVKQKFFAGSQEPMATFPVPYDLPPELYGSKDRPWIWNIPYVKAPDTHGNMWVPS
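Recombinant human Tdp1 (E. coli-expressed, 1 nM final) preincubated with compounds 15 min at room temperature, then 5'-biotin/3'-phosphotyrosine-FITC DNA substrate (15 nM final) added for 5 min. AlphaScreen beads (10 ug/ml final) added 10 min; cleavage lowers signal.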
TDP1 cell CPT: DT40-hTDP1 cell growth loss with CPT | chicken DT40 Tdp1-/-;hTDP1 cells + 20 nM CPT, ATP luminescence, 48 h | Potency, µM (doses to about 46.2 µM), without a hit: top-dose activity change, negative = growth inhibition, actives largely listed as inhibitors | actives 12% (n = 420,000); note: potency is the fitted concentration of half-maximal effect; nearly all actives have a fitted effect of over 55% in size
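Chicken DT40 Tdp1-/- cells stably complemented with human TDP1 were seeded at 400 cells/well in medium containing 20 nM camptothecin, exposed to pin-transferred compounds, and grown at 37 °C for at least 48 hr. Viability was read as ATP luminescence.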
Six1-Eya2 inh: blocks human Six1 binding to Eya2; activity change, % (test concentration not listed); AID 651725; Q15475+O00167; AlphaScreen GST-Six1/His-Eya2 binding, biochemical; active compounds read low; actives 0.56% (n = 360,000); in the data active = activity change below about -65%; inconclusive = mostly about -30% to -63%
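GST-Six1 + His-Eya2 (5X stock: 250/500 nM); Tris pH 8.0, 300 mM NaCl, 0.05% BSA, 0.02% Tween 20; GSH donor/Ni acceptor beads; 1 h 37 °C dark; AlphaScreen readout.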
IL1B secr inh: inhibitors of inflammasome signaling (IL-1 beta secretion); actives 4.7% (n = 360,000); THP-1 LPS/ATP IL-1B secretion, AlphaLISA, 16 h; active compounds read low; activity change, % at 57.5 µM; in the data active = activity change below about -50%; inconclusive = mostly about -30% to -49%
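THP-1 cells pretreated 1 hr with compounds (up to 57.5 uM final), then stimulated with LPS (250 ng/mL final) plus ATP (1.25 mM final); secreted IL-1B measured by AlphaLISA after 16 hr, decreased signal indicating inhibition.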
Numbers without * were called inactive; ? = inconclusive; · = no result shown; [ ] = remark or other dose. Unless noted, calls come from the whole dose curve; as a rule, active = well fitted curve in the direction sought with a large enough effect; inconclusive = small, poorly fitted or top-dose-only effect, or another doubt; inactive = no such curve, though single readings can be large; an effect the other way counts as inactive or inconclusive. % is set by controls: 0 for no effect and ±100 for the full control effect.

SMILES	TDP1 cell noCPT	CtBP-E1A blk	TDP1 inh	TDP1 cell CPT	Six1-Eya2 inh	IL1B secr inh
O=C(CSc1cn(CC(=O)N2CCCCC2)c2ccccc12)NCc1ccccc1Cl	?	·	5%	23µM*	·	·
O=C(CSc1cccc2cccnc12)Nc1cc(C(=O)O)cc(C(=O)O)c1	?	-83*	3%	0%	?	24
CC(=O)Nc1ccc(SCC(=O)OCC(=O)NC(=O)NCCC(C)C)cc1	-1%	-7	5%	1%	12	2
Cc1ccc(C2C(=O)N(C3CCCCCC3)CC(=O)N2CCC2=CCCCC2)cc1 (configuration not stated)	21µM*	·	5%	?	·	·
CC(C)OCCCNC(=O)CSc1c2c(nc3ccc(Cl)cc13)CCCC2	23µM*	·	-2%	?	·	·
CC(C)c1ccc(OCC(=O)Nc2c3c(nn2C(C)(C)C)CS(=O)(=O)C3)cc1	?	-22	·	12µM*	9	-12
CCCCOC(=O)CCCN1C(=O)/C(=C2\SC(=S)N(CCCC(=O)OCCCC)C2=O)SC1=S	5%	·	·	-15%	6	26
N#Cc1cccc(C(=O)N(CCc2ccccc2)Cc2cccs2)c1	26µM*	11	4%	?	4	-5
C[C@@]12CCC=C[C@H]1[C@H](c1ccccc1Br)N(Cc1ccccc1)C2=O	16µM*	0	-1%[56.1 µM]	?	-5	10
N#Cc1nc(-c2ccc(F)cc2)oc1NCc1ccccc1	?	3	0%	?	-6	28
COc1ccc(CNC(=O)c2cnc(C)cn2)c(OC)c1	-4%	4	4%	-9%	0	0
Cc1ccc(-c2nnc(SCC(=O)N3CCCC3)o2)cc1C	-26%	0	4%	-5%	37	-9
COc1ccc(-n2c(=O)c(NC(=O)c3ccccc3)c3n(c2=S)CCCCC3)cc1	3%	1	-8%	-11%	-8	-19
Cc1ccc(NC2=CC(=O)CC(c3ccc(Cl)cc3)C2)cc1 (configuration not stated)	12µM*	3	5%	?	3	-14
Cc1ccc(-c2nc3ccc(Br)cn3c2Cc2ccsc2)cc1	23µM*	-2	·	15µM*	-7	0
Cc1ccccc1C1NC(=O)c2ccccc2O1 (configuration not stated)	-26%	·	·	2%	10	-13
CCN(CC)c1ccc(NC2=C(Cl)C(=O)c3ccccc3C2=O)cc1	13µM*	?	11%	10µM*	?	-108*
FC(F)C(F)(F)c1cc(-c2ccc(Cl)cc2)n[nH]1	18µM*	0	6%	18µM*	5	·
CCC1=C(OC(=O)N(CC)CC)N2C(=O)OC(=NCC3CC3)[C@]2(Cc2ccccc2)[C@H]2C1=CC[C@H]1C(=O)N(CC)C(=O)[C@H]12	21µM*	·	8%	16µM*	5	?
O=C(OCC(=O)N1CCCC1)c1ccc(Cl)c([N+](=O)[O-])c1	-12%	2	·	2%	7	-57*
COCCNC(=O)C[C@@H]1C[C@H]2c3cc(NC(=O)Nc4ccc(F)cc4)ccc3O[C@H]2[C@H](CO)O1	8.2µM*	-14	·	?	4	3
Fc1ccc(Nc2ccnc(Nc3ccc(F)cc3)n2)cc1	18µM*	-7	-3%	16µM*	3	-94*
Cc1ccc(C(=O)NC2CC2)cc1S(=O)(=O)N1CCOCC1	0%	·	-1%	-2%	10	-12
CC(C)n1c(C(F)(F)F)nc2cc(C(=O)N3CCCCC3)ccc21	-8%	5	-1%	2%	3	21
COc1ccc(CC(=O)N2N=C(c3ccncc3)CC2(O)C(F)(F)F)cc1 (configuration not stated)	4.6µM*	·	2%	5.2µM*	1	34
SMILES	TDP1 cell noCPT	CtBP-E1A blk	TDP1 inh	TDP1 cell CPT	Six1-Eya2 inh	IL1B secr inh
O=C1CN(C(=O)C2CCCCC2)C(c2ccccc2)c2cc(F)ccc2N1 (configuration not stated)	?	·	3%	?	·	·
Cc1ccc(Cn2c(CN3CCC(C(=O)NCc4cccnc4)CC3)cc3ccccc32)cc1	?	·	5%	?	·	·
Cc1ccc(-n2ncc(C(=O)NCC3CCN(C4CCCC4)C3)c2C2CCN(C(=O)OC(C)(C)C)CC2)cc1 (configuration not stated)	?	-14	1%	?	3	-23
CCOC(=O)C1CCCN(Cc2c(C(=O)N3CCCCC3)nc3c(C)cccn23)C1 (configuration not stated)	?	5	·	-19%	-4	18
N#Cc1c(N2CCCC2)nc(N)c2c(N)nc(N3CCCC3)cc12	18µM*	?	10%	?	-29	?
COc1cccc2c(=O)c(C(=O)NCc3cccs3)c[nH]c12	6.5µM*	?	-10%	-13%	-10	2
COc1cc(/C=C2/CCc3ccccc3C2=O)cc(OC)c1OC	15µM*	-6	1%	?	12	-99*
Cc1ccc2cc(C(c3nnnn3Cc3ccccc3)N3CCN(c4ccccc4)CC3)c(=O)[nH]c2c1 (configuration not stated)	?	-16	3%	13µM*	-15	-21
CCc1cccc(CC)c1NC(=O)/C(C#N)=C/c1ccccc1C(F)(F)F	21µM*	-2	3%	?	-6	-99*
Cc1ccc(C(c2nnnn2CS(=O)(=O)c2ccc(C)cc2)N2CCCC2)cc1 (configuration not stated)	1%	-10	5%	-27%	7	-24
COCCNS(=O)(=O)c1cc(-c2nn(C)c(=O)c3ccccc23)ccc1C	?	-1	-6%	4%	7	24
CCOC(=O)CSc1nnnn1-c1cc(OC)ccc1OC	-12%	-6	-7%	-11%	0	-17
COc1ccc([N+](=O)[O-])cc1NC(=O)CSCc1ccc(Br)cc1	?	?	3%	?	-22	-27
CCOC(=O)c1ccc(NC(=O)c2ccc(NS(C)(=O)=O)cc2)cc1	?	8	2%	?	0	-6
